The values below come from PubChem BioAssay (NCI).

Among the test systems are SK-MEL-2 melanoma; EKVX NSCLC; SN12C renal; UO-31 renal; TK-10 renal; ACHN renal; CAKI-1 renal; A498 renal; MOLT-4 leukemia; SR leukemia; RPMI-8226 leukemia; OVCAR-8 ovarian; OVCAR-5 ovarian; OVCAR-4 ovarian; SK-OV-3 ovarian; IGROV1 ovarian; OVCAR-3 ovarian; HS 578T breast; NCI/ADR-RES ovarian; CCRF-CEM leukemia.
What all share (experiment): NCI-60 one-dose screen, 48 h (100 = growth as untreated, 0 = no growth, -100 = all killed)
Conditions in all cases: 10 µM unless noted

Compounds without any hit were thinned out: in the full panel of roughly 83,000, 20% have a hit.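 Single-dose data. Exposure time 48 hours. Values below 10 considered active.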 Unmarked numbers belong to inactive results. The source made the active and inactive calls.

On to `N#C/C(=C/C=C/c1cccc(Cl)c1)S(=O)c1ccccc1` (stereo unspecified), for which the growth with SK-MEL-2 melanoma was -12.3% (active); in the test on EKVX NSCLC it was -56.3% (active); in the test with SN12C renal, -55.4% (active); in the test with UO-31 renal, -65.6% (active); in the test with TK-10 renal it was -82.5% (active); in the test with ACHN renal, -82.6% (active). Also, the growth in the test on CAKI-1 renal was -68.2% (active); in the test on A498 renal, -69.9% (active); with MOLT-4 leukemia, -0.839% (active); in the test with SR leukemia, 1.43% (active); with RPMI-8226 leukemia, -13.4% (active); in the test on OVCAR-8 ovarian, -2.48% (active). The growth is -45.1% (active) with OVCAR-5 ovarian; -52.9% (active) in the test on OVCAR-4 ovarian; 19.6% with SK-OV-3 ovarian; -25.7% (active) in the test on IGROV1 ovarian; -86.1% (active) in the test with OVCAR-3 ovarian; 11.6% with HS 578T breast. Besides, in the test with NCI/ADR-RES ovarian, the growth is 7.8% (active).

Consider `COC1=CC(=O)C[C@@H](C)[C@]12Oc1c(Cl)c(OC)cc(OC)c1C2=O`, for which the growth is 82.7% in the test with SK-MEL-2 melanoma; 106% in the test with EKVX NSCLC; 96.5% with SN12C renal; 82.7% in the test with UO-31 renal; 96.3% with TK-10 renal; 99.9% in the test on ACHN renal. Also, the growth is 82.1% in the test with CAKI-1 renal; 114% with A498 renal; 93.9% with CCRF-CEM leukemia; 96.9% in the test with OVCAR-8 ovarian; 90.7% in the test on OVCAR-5 ovarian; 99.2% in the test on SK-OV-3 ovarian. Moreover, the growth was 89.2% in the test with IGROV1 ovarian, 99.8% in the test on OVCAR-3 ovarian, 91.5% with HS 578T breast and 75.5% in the test with NCI/ADR-RES ovarian.

Turning to `N#C/C(=C\c1ccc2c(c1)OCO2)n1nnc2cc(F)c(F)cc21`, the growth is 78.7% in the test with SK-MEL-2 melanoma; 82.7% with EKVX NSCLC; 68.3% with SN12C renal; 61.3% in the test with UO-31 renal; 101% in the test on TK-10 renal; 65.1% in the test on ACHN renal. Moreover, the growth in the test with CAKI-1 renal was 50.7%; with A498 renal, 44.9%; with MOLT-4 leukemia, 63.9%; with SR leukemia it was 42.6%; in the test on RPMI-8226 leukemia it was 64.5%; with OVCAR-8 ovarian, 60.7%. The growth with OVCAR-5 ovarian is 96.8%; with OVCAR-4 ovarian, 64.6%; with SK-OV-3 ovarian it was 83.6%; in the test with IGROV1 ovarian, 71.8%; with OVCAR-3 ovarian, 31.8%; with HS 578T breast, 84.7%. Also, in the test with NCI/ADR-RES ovarian, the growth was 27.4%.

As for `C[n+]1cc2c3c(ccc2c2ccc4cc5c(cc4c21)OCO5)OCO3`, the growth in the test with SK-MEL-2 melanoma is -77.4% (active); in the test with EKVX NSCLC, -74% (active); in the test with SN12C renal it was -53.4% (active); in the test on UO-31 renal, -94.6% (active); in the test with TK-10 renal, -95.4% (active); in the test on ACHN renal it was -92.2% (active). Besides, the growth is -29.9% (active) in the test with CAKI-1 renal; -64.1% (active) in the test with A498 renal; 11.8% in the test with CCRF-CEM leukemia; -79.5% (active) in the test with OVCAR-8 ovarian; -65.5% (active) in the test on OVCAR-5 ovarian; -99.5% (active) in the test with SK-OV-3 ovarian. The growth is -83.2% (active) with IGROV1 ovarian, -93.5% (active) in the test on OVCAR-3 ovarian, -2.95% (active) in the test with HS 578T breast and -36.4% (active) in the test on NCI/ADR-RES ovarian.

With `N#Cc1c(N)nn(C(=O)c2ccc(NC(=O)c3ccccn3)cc2)c1-c1ccc(Cl)cc1`, the growth with SK-MEL-2 melanoma was 79.3%; in the test with EKVX NSCLC, 49.2%; with SN12C renal it was 35%; in the test on UO-31 renal it was 54.3%; in the test on TK-10 renal, 24.6%; in the test on ACHN renal, 12.9%. For the same compound, the growth with CAKI-1 renal was 26%; in the test with A498 renal it was 51.1%; in the test with MOLT-4 leukemia, 52.9%; in the test with SR leukemia it was 50%; with RPMI-8226 leukemia, 43.6%; with OVCAR-8 ovarian it was 18.4%. Further, the growth with OVCAR-5 ovarian was 62.7%; in the test with OVCAR-4 ovarian it was -2.76% (active); in the test on SK-OV-3 ovarian, 67.2%; in the test on IGROV1 ovarian it was 11.1%; in the test on OVCAR-3 ovarian, 6.15% (active); with HS 578T breast, 28.6%. In addition, the growth in the test with NCI/ADR-RES ovarian is 28.5%.

For the compound `CC1(c2ccccc2)NC(=O)N(NC(=O)CSc2nc(-c3cccs3)nc3ccccc23)C1=O` (stereo unspecified), the growth in the test with SK-MEL-2 melanoma was 89.8%; with EKVX NSCLC, 93%; in the test on SN12C renal it was 100%; in the test with UO-31 renal it was -6.98% (active); in the test on TK-10 renal, 113%; with ACHN renal, 91.5%. Besides, the growth in the test on CAKI-1 renal is 72.3%; with A498 renal, 71.4%; with MOLT-4 leukemia it was 73.5%; with SR leukemia, 67%; in the test on RPMI-8226 leukemia, 72.9%; in the test with OVCAR-8 ovarian, 82.4%. Besides, the growth is 76.7% in the test on OVCAR-5 ovarian; 106% in the test with OVCAR-4 ovarian; 124% in the test on SK-OV-3 ovarian; 88.6% with IGROV1 ovarian; 95.9% in the test with OVCAR-3 ovarian; 101% in the test with HS 578T breast. Further, the growth in the test with NCI/ADR-RES ovarian is 87.9%.

With `N#CC1=C(NC=O)Oc2c(ccc3ccccc23)C1c1ccccc1` (stereo unspecified), the growth is 29% with SK-MEL-2 melanoma; 67.8% with EKVX NSCLC; 39.7% with SN12C renal; 41% with UO-31 renal; 54.6% in the test on TK-10 renal; 43.4% with ACHN renal. Moreover, the growth with CAKI-1 renal was 26.5%; in the test with A498 renal, 22.9%; with MOLT-4 leukemia, 39.5%; in the test on SR leukemia, 22.9%; in the test on RPMI-8226 leukemia, 19.1%; with OVCAR-8 ovarian, 23.6%. Further, the growth is 88.9% with OVCAR-5 ovarian; 64.5% in the test with OVCAR-4 ovarian; 16.3% in the test on SK-OV-3 ovarian; 38.6% with IGROV1 ovarian; 3.87% (active) with OVCAR-3 ovarian; 11.3% with HS 578T breast. The growth in the test on NCI/ADR-RES ovarian is 20.4%.

`COC(=O)c1c2c(c(C)[n+]([O-])c1C)C(=O)C(NCc1ccc(F)cc1)=CC2=O`: the growth is 30.6% with SK-MEL-2 melanoma; 58.8% in the test on EKVX NSCLC; -2.05% (active) in the test with SN12C renal; 71.9% in the test on UO-31 renal; 81.4% with TK-10 renal; 48.3% with ACHN renal. Besides, the growth in the test with CAKI-1 renal is 50.7%; in the test on A498 renal it was 98.6%; in the test with MOLT-4 leukemia, -19.6% (active); in the test on SR leukemia, 9.28% (active); with RPMI-8226 leukemia, 26.9%; in the test on OVCAR-8 ovarian, -5.16% (active). Moreover, the growth in the test on OVCAR-5 ovarian is 46.2%; in the test with OVCAR-4 ovarian, -38.5% (active); in the test on SK-OV-3 ovarian, 84.1%; in the test on IGROV1 ovarian, 17.6%; with OVCAR-3 ovarian, -21% (active); with HS 578T breast, 82.6%. Moreover, the growth with NCI/ADR-RES ovarian was 10%.
